In PubChem BioAssay (Tox21):
“And” between values parts separate entries of the source, which are not always exact repeats. Identical values can stand only once. Where a structure was tested more than once in an assay, its records may differ in their call. The source made the active and inactive calls. Where a call stands in place of a potency, no number is given. Unless noted, calls come from the whole dose curve; as a rule, active = well fitted curve in the direction sought with a large enough effect in the repeat runs; inconclusive = weak or mixed curves; inactive = no such curve, though single readings can be large; an effect the other way counts as inactive or inconclusive.

Assays:
[1] = qHTS assay to identify small molecule antagonists of the thyroid receptor (TR) signaling pathway - cell viability counter screen (AID 743064); note: nearly all actives have a fitted effect of over 50% in size; note: potency is the fitted concentration of half-maximal effect
How it was run: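 GH3.TRE-Luc cells, 4 h pre-plating; cpd + T3 1 nM final; 37 °C 23.5 h; CellTiter-Fluor 30 min; fluorescence read.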

[2] = qHTS assay to identify small molecule antagonists of the thyroid receptor (TR) signaling pathway (AID 743065); note: nearly all actives have a fitted effect of over 55% in size; note: potency is the fitted concentration of half-maximal effect
How it was run: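 GH3.TRE-Luc rat pituitary cells (two TREs driving luciferase) were dosed with compound, then stimulated with 1 nM T3 (final) for 23.5 h at 37 C. ONE-Glo luminescence was the read-out, with CellTiter-Fluor fluorescence as the cytotoxicity counter-screen.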

[3] = test system: thyroid hormone receptor (rat, GH3 cells); assay: qHTS assay to identify small molecule agonists of the thyroid receptor (TR) signaling pathway (AID 743066; calls by dose curve)
[4] = qHTS assay to identify small molecule antagonists of the estrogen receptor alpha (ER-alpha) signaling pathway - cell viability counter screen (AID 743074; calls by dose curve;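 note: HEK293 cells carrying ER-alpha-UAS-bla reporter stimulated with 17beta-estradiol; nearly all actives have a fitted effect of over 45% in size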; note: potency is the fitted concentration of half-maximal effect)
[5] = molecular target: Estrogen receptor (Homo sapiens) (UniProt P03372); assay: qHTS assay to identify small molecule agonists of the estrogen receptor alpha (ER-alpha) signaling pathway (AID 743075; calls by dose curve; note: potency is the fitted concentration of half-maximal effect)
Estrogen receptor (Homo sapiens), sequence (P03372 whole entry, looked up): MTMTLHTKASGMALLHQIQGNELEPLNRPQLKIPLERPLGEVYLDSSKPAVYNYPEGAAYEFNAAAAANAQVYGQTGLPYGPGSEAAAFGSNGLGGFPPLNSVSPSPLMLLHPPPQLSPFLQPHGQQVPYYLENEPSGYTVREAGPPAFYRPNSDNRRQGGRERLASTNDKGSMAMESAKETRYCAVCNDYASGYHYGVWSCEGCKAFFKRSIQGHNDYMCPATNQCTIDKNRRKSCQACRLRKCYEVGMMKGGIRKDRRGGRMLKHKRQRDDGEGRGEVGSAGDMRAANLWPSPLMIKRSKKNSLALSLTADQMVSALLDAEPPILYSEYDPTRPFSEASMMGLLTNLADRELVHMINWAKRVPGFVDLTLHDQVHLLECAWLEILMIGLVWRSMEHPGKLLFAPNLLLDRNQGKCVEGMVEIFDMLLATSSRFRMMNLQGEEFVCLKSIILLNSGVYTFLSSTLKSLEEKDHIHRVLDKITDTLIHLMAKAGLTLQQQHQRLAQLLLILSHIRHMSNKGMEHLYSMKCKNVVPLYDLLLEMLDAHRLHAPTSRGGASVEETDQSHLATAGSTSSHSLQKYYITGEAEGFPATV

[6] = molecular target: Estrogen receptor (Homo sapiens) (UniProt P03372); assay: qHTS assay to identify small molecule agonists of the estrogen receptor alpha (ER-alpha) signaling pathway using the BG1 cell line (AID 743079); details: BG1Luc4E2 cells, ERE-luciferase agonist, 22 h; activation: at 70.3 µM (top of the series) unless noted; note: nearly all actives have a fitted effect of over 20% in size; note: potency is the fitted concentration of half-maximal effect
[7] = qHTS assay to identify small molecule antagonists of the estrogen receptor alpha (ER-alpha) signaling pathway using the BG1 cell line (AID 743080; calls by dose curve;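 note: BG1 cells stimulated with 17beta-estradiol alongside compound; nearly all actives have a fitted effect of over 25% in size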)
How it was run: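 Luciferase inhibition measured with ONE-Glo after 30 min at RT in BG1Luc4E2 cells given test compounds and 17beta-estradiol for 21.5 h at 37 C; CellTiter-Fluor viability read in the same wells beforehand.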

[8] = qHTS assay to identify small molecule antagonists of the estrogen receptor alpha (ER-alpha) signaling pathway using the BG1 cell line - cell viability counter screen (AID 743081);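 note: compound given together with 17beta-estradiol as the ER stimulus; nearly all actives have a fitted effect of over 45% in size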; note: potency is the fitted concentration of half-maximal effect
[9] = molecular target: Aromatase (Homo sapiens) (UniProt P11511); assay: qHTS assay to identify aromatase inhibitors (AID 743083); note: nearly all actives have a fitted effect of over 55% in size; note: potency is the fitted concentration of half-maximal effect
Aromatase (Homo sapiens), sequence (P11511 whole entry, looked up): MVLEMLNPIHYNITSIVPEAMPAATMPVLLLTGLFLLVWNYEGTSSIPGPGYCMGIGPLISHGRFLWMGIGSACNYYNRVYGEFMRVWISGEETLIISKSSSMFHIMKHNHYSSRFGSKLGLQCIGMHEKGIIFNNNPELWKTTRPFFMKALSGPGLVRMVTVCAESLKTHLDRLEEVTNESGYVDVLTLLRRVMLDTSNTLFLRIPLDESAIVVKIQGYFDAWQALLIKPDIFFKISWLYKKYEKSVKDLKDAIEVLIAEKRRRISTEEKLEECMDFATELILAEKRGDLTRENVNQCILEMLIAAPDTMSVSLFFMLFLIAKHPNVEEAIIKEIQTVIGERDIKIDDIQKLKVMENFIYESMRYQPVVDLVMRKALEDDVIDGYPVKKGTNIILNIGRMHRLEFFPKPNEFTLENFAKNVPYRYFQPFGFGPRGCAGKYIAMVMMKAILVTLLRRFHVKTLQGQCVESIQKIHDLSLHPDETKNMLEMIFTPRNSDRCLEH

[10] = qHTS assay to identify aromatase inhibitors - cell viability counter screen (AID 743084);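 note: cells stimulated with testosterone during compound exposure; nearly all actives have a fitted effect of over 55% in size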; note: potency is the fitted concentration of half-maximal effect
[11] = molecular target: Aryl hydrocarbon receptor (Homo sapiens) (UniProt P35869); assay: qHTS assay to identify small molecule that activate the aryl hydrocarbon receptor (AhR) signaling pathway (AID 743085); note: nearly all actives have a fitted effect of over 15% in size; note: potency is the fitted concentration of half-maximal effect;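 for activation: HG2L7.5c1 human HepG2 liver cells with stably integrated DRE-driven firefly reporter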
Aryl hydrocarbon receptor (Homo sapiens), sequence (P35869 whole entry, looked up): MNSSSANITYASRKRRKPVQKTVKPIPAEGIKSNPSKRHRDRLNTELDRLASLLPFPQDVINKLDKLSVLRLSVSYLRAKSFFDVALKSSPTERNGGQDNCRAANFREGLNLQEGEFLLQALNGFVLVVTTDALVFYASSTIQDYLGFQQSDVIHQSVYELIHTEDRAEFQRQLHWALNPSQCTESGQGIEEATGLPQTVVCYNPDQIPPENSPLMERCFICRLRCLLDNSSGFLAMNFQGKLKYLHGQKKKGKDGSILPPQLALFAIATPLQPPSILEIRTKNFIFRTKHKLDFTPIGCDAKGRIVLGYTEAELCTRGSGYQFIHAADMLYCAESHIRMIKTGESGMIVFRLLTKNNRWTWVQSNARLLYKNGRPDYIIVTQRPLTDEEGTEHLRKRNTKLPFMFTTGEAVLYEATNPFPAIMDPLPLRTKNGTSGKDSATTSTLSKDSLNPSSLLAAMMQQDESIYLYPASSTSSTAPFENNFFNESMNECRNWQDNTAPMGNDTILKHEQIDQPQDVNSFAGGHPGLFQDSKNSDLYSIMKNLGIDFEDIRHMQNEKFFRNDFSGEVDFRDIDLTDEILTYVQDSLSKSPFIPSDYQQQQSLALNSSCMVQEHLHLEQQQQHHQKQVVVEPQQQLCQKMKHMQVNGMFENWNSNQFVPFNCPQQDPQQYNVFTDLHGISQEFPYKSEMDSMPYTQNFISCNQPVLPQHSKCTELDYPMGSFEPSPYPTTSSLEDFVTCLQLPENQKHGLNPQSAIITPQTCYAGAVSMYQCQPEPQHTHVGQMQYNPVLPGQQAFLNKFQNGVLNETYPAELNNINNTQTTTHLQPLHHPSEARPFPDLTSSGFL
How it was run: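 Luminescence read-out: ONE-Glo reagent, 30 min at room temperature, in HG2L7.5c1 HepG2 reporter cells treated 24 h at 37C. Viability was measured beforehand by CellTiter-Fluor fluorescence after 30 min at 37C.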

[12] = qHTS assay to identify small molecule that activate the aryl hydrocarbon receptor (AhR) signaling pathway - cell viability counter screen (AID 743086); note: nearly all actives have a fitted effect of over 45% in size; note: potency is the fitted concentration of half-maximal effect
How it was run: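 HepG2-AhR-luc (HG2L7.5c1) cells, 4000/well, treated 24 h at 37 C with compound; viability measured as CellTiter-Fluor fluorescence after 30 min in the same wells as the luciferase read.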

[13] = qHTS assay to identify small molecule antagonists of the peroxisome proliferator-activated receptor gamma (PPARg) signaling pathway - cell viability counter screen (AID 743194); details: Potency: co-treated with 50 nM rosiglitazone unless noted; note: nearly all actives have a fitted effect of over 55% in size; note: potency is the fitted concentration of half-maximal effect
How it was run: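 Cytotoxicity counter screen in PPARg-bla HEK293H cells, same wells as reporter assay. Compounds plus 50 nM rosiglitazone (final) for 17 h at 37 C, then viability read by CellTiter-Glo luminescence.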

[14] = qHTS assay for small molecule agonists of the antioxidant response element (ARE) signaling pathway (AID 743202; active = well fitted activation curve with a large enough effect in the signal ratio in the repeat runs, not every such curve was filed as active; inconclusive = weak or mixed curves, or effect the other way; inactive = no such curve, though single readings can be large or run the other way; the % refers to the signal ratio; note: potency is the fitted concentration of half-maximal effect)
How it was run: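 ARE-bla HepG2 cells (beta-lactamase reporter under the antioxidant response element), plated 5 hours, then exposed to compounds 16 hours at 37 C. LiveBLAzer B/G FRET substrate added for 2 hours at room temperature; fluorescence intensity read.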

[15] = qHTS assay for small molecule agonists of the antioxidant response element (ARE) signaling pathway - cell viability counter screen (AID 743203; calls by dose curve; note: nearly all actives have a fitted effect of over 55% in size)
How it was run: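 Following 16 hrs of compound treatment at 37C, HepG2 cells with an ARE-controlled beta-lactamase gene were lysed with CellTiter-Glo. Luminescence was read after 30 min at room temperature.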

[16] = qHTS assay for small molecule activators of the heat shock response signaling pathway - cell viability counter screen (AID 743209); note: nearly all actives have a fitted effect of over 50% in size; note: potency is the fitted concentration of half-maximal effect
How it was run: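 Readout: CellTiter-Glo luminescence, 30 min at room temperature. System: HSE-bla HeLa cells, 1500/well, plated overnight. Treatment: compounds in DMSO, 5 h at 37 C.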

[17] = qHTS assay for small molecule activators of the heat shock response signaling pathway (AID 743210; active = well fitted activation curve with a large enough effect in the signal ratio in the repeat runs, with a control signal flat, not every such curve was filed as active; inconclusive = weak or mixed curves; the % refers to the signal ratio)
How it was run: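 HSE-bla HeLa cells (beta-lactamase reporter under heat shock response elements), plated overnight, then exposed to compounds 5 h at 37 C; LiveBLAzer B/G FRET substrate added, 2.5 h at room temperature, fluorescence intensity read.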

[18] = molecular target: Peroxisome proliferator-activated receptor gamma (Homo sapiens) (UniProt P37231); assay: qHTS assay to identify small molecule antagonists of the peroxisome proliferator-activated receptor gamma (PPARg) signaling pathway (AID 743191; calls by dose curve; note: nearly all actives have a fitted effect of over 30% in size; note: potency is the fitted concentration of half-maximal effect)
Peroxisome proliferator-activated receptor gamma (Homo sapiens), sequence (P37231 whole entry, looked up): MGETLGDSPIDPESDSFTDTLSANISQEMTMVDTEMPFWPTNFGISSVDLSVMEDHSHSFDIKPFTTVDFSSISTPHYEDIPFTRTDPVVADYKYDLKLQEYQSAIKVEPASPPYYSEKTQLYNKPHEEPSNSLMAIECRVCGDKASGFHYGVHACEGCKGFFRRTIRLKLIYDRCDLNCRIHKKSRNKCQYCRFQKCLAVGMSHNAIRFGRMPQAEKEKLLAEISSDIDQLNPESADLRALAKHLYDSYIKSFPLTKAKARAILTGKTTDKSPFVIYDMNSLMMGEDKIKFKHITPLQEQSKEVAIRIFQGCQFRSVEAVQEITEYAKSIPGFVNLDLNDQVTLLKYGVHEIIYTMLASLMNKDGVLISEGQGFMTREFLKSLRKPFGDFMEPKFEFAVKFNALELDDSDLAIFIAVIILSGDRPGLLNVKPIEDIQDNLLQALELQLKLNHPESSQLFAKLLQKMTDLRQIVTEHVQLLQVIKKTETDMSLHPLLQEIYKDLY
How it was run: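 GeneBLAzer PPARg UAS-bla HEK293H cells, 5 h post-plating, exposed to compounds 17 h at 37C. LiveBLAzer B/G FRET substrate added for 1 h at room temperature; beta-lactamase reporter read by fluorescence intensity.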

[19] = molecular target: Estrogen receptor (Homo sapiens) (UniProt P03372); assay: qHTS assay to identify small molecule antagonists of the estrogen receptor alpha (ER-alpha) signaling pathway (AID 743069; active = well fitted curve in the direction sought with a large enough effect in the signal ratio in the repeat runs, not every such curve was filed as active; inconclusive = weak or mixed curves, or effect the other way; inactive = no such curve, though single readings can be large or run the other way; the % refers to the signal ratio; note: potency is the fitted concentration of half-maximal effect)
How it was run: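 HEK293 ER-alpha-UAS-bla GripTite cells, held overnight in 2% charcoal-stripped FBS, 5,000 cells/well, preincubated 4 h, then compound plus 17beta-estradiol for 18 h at 37C. Beta-lactamase read by LiveBLAzer B/G FRET substrate, 2 h at room temperature.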

[20] = molecular target: Peroxisome proliferator-activated receptor gamma (Homo sapiens) (UniProt P37231); assay: qHTS assay to identify small molecule agonists of the peroxisome proliferator-activated receptor gamma (PPARg) signaling pathway (AID 743094; active = well fitted activation curve with a large enough effect in the signal ratio in the repeat runs, not every such curve was filed as active; inconclusive = weak or mixed curves, or effect the other way; inactive = no such curve, though single readings can be large or run the other way; the % refers to the signal ratio)
How it was run: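 Compounds dissolved in DMSO were added to PPARg UAS-bla HEK293H cells for 17 h at 37C, and reporter expression was quantified by fluorescence intensity after 1 h with LiveBLAzer B/G FRET substrate.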

SMILES	Potency [1]	Potency [2]	Potency [3]	Potency [4]	Potency [5]	Potency [6]	Potency [7]	Potency [8]	Potency [9]	Potency [10]	Potency [11]	Potency [12]	Potency [13]	Potency [14]	Potency [15]	Potency [16]	Potency [17]	Potency [18]	Potency [19]	Potency [20]
C[C@]12CC[C@H]3[C@@H](CCC4=CC(=O)CC[C@@H]43)[C@@H]1CC[C@@H]2O	inactive	21.1 µM (active) and 13.3 µM (active) and 30.4 µM (active)	inactive	inactive	1.34 µM [inconclusive] (active) and 268 nM [inconclusive] (active) and 243 nM [inconclusive] (active)	106 nM (active) and 59.6 nM (active) and 108 nM (active)	inactive	inactive	inactive	inactive	inactive	inactive	inactive	34.1 µM (active)	inactive	inactive	inactive	–	–	–
Nc1ncn[nH]1	inactive	inactive	inactive	inactive	–	–	–	inactive	inactive	inactive	inactive	inactive	–	inactive	–	inactive	inactive	inactive	–	–
ClCc1ccccn1	inactive	inactive	inactive	–	inactive	inactive	inactive	inactive	inactive	inactive	inactive	inactive	–	inactive	–	inactive	inactive	inactive	inactive	–
Brc1ccc(Br)cc1	inactive	inactive	inactive	inactive	–	–	–	inactive	inactive	inactive	inactive	inactive	–	inactive	inactive	inactive	–	inactive	–	inactive
O=C1CCCO1	inactive	inactive	inactive	inactive	–	–	–	inactive	inactive	inactive	inactive	inactive	inactive	inactive	inactive	inactive	inactive	inactive	–	inactive
COC(=O)Nc1nc2ccccc2[nH]1	12.2 µM (active)	5.45 µM (active) and 7.7 µM (active)	inactive	inactive	–	–	–	inactive	inactive	inactive	24.3 µM (active)	inactive	–	inactive	inactive	inactive	inactive	inactive	–	inactive
Cl	inactive	inactive	inactive	inactive	–	–	–	inactive	inactive	inactive	inactive	inactive	inactive	inactive	inactive	inactive	inactive	–	–	–
ClCC(Cl)CCl	inactive	inactive	inactive	inactive	–	–	–	inactive	–	–	–	inactive	inactive	inactive	inactive	inactive	inactive	–	–	–
N#CC(c1ccccc1)c1ccccc1	inactive	inactive	inactive	inactive	–	–	–	inactive	inactive	inactive	–	inactive	–	inactive	–	inactive	inactive	inactive	–	–
COc1ccc(CO)cc1	inactive	inactive	inactive	inactive	–	–	–	inactive	inactive	inactive	inactive	inactive	–	inactive	inactive	inactive	inactive	–	–	–
CC(C)=CC1C(C(=O)OCN2C(=O)C3=C(CCCC3)C2=O)C1(C)C (centres undefined)	–	–	inactive	inactive	–	–	–	inactive	inactive	inactive	inactive	inactive	inactive	inactive	inactive	inactive	–	11.9 µM (active)	–	–
[Cl-].[Cl-].[Cl-].[Fe+3]	inactive	inactive	inactive	inactive	–	–	–	inactive	inactive	inactive	inactive	inactive	–	inactive	–	inactive	inactive	–	–	–
CC(C)CON=O	inactive	–	–	inactive	inactive	inactive	inactive	inactive	inactive	inactive	inactive	inactive	inactive	inactive	–	inactive	inactive	inactive	inactive	–
O=[N+]([O-])c1ccc(Nc2ccccc2)cc1	48.6 µM (active)	48.9 µM (active) and 30.6 µM (active)	inactive	–	inactive	–	–	48.9 µM (active) and 27.3 µM (active)	30.6 µM (active)	30.9 µM (active) and 27.3 µM (active)	inactive	24.5 µM (active) and 24.3 µM (active)	–	–	–	inactive and 27.5 µM (active)	inactive	–	–	–
CCC[CH2][Sn]([Cl])([Cl])[CH2]CCC	0.0344 µM (active)	49.2 nM (active) and 10.9 nM (active)	–	6.24 µM (active) and 2.75 µM (active)	44.2 µM [inconclusive] (active) and 43.6 µM [inconclusive] (active)	–	–	2.46 µM (active) and 770 nM (active)	694 nM (active) and 172 nM (active)	1.39 µM (active) and 686 nM (active)	inactive	1.39 µM (active) and 486 nM (active)	882 nM (active) and 43.6 nM (active)	–	–	0.0549 µM (active)	–	–	786 nM [inconclusive] (active) and 692 nM [inconclusive] (active)	–
